Results as given in publication PMC12136788.
Substitutions are numbered along the chain they refer to. The full ranking holds about 24,000 sequences; the median of “enrichment r” is about 0.99, and the highest 2% start at about 3.7. Only a selection was taken, and the highest values are over-represented in it overall.

T1: UNK ZnF1-3 (human, UniProt Q9C0B0 31-174)
T1 sequence: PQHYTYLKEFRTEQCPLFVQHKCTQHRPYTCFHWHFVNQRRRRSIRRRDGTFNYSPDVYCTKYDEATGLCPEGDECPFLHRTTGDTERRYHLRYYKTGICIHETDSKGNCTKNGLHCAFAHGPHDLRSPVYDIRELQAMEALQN

B1: chr5:145543945:145543946:-_ENSG00000133706_ENST00000545646|hu_hu|hu_hu_hu_mus_True|18_98 (ssRNA)
RNA: GGGAGUUCUACAGUCCGACGAUCCUGAACGGCCAGUGGCGGGAAAUAAUCAAGCCAGUGCUCUGCUUCAGAAAACUUCACUAUGUCGUCAUCAGAGAGCCCAAGGGAUUUCAUAAUGCCCCACUGGUACUUAGAAGAUCCUGCCAACAGAGGAUUGAGCAUCA
B2: 74491169_74493004_2024_3pUTR_ENSMUSG00000020745_ENSMUST00000021091|mouse|control|control (ssRNA)
RNA: GGGAGUUCUACAGUCCGACGAUCAUCAACGGCACUCCCACACCUUUACUGUUUGAUCUACACUGCCAGUAACCACAUAGGGUGCCGUCUUAUGGAAAUCCAAGGAGGUAACAAAGUGUUCAUGCGCAUUGAGGGUCUUCAUGCCAACAGAGGAUUGAGCAUCA
B3: chr10:36858571:36858572:-_ENSMUSG00000069662_ENSMUST00000092584|mus_mus|FALSE|FALSE (ssRNA)
RNA: GGGAGUUCUACAGUCCGACGAUCAUAAAAAAUUUUUAGUCGAAGAGAUCAAAAAAGCAGCAGCGCAGGAAGGAGGGAAAAAGGUGGAAAAGUCGAGCACAAAAAAGGAGCCCAAGUGUAGUUUUUUUAAAAAAAGAAGUAAUACAACAGAGGAUUGAGCAUCA
B4: 72182037_72182157_980_3pUTR_ENSG00000148730_ENST00000373218|human|control|control (ssRNA)
RNA: GGGAGUUCUACAGUCCGACGAUCCCAGAGGAAAGAAAGGAAGUGGACCUCAAAACAGUGUCACAGGGUAACGCUACCAGAGUUGCACAAGCUGUGCUCUGUCCCGAGGGACGAAUACCUCAAGGUAAAAGGGAAAGCAGCUCUCAACAGAGGAUUGAGCAUCA
B5: chr10:36858571:36858572:-_ENSMUSG00000069662_ENSMUST00000092584|mus_hu|FALSE|FALSE (ssRNA)
RNA: GGGAGUUCUACAGUCCGACGAUCAUAAAAAAAUUUUAGUCGAAGAGAUCAAAAAGCAGCAGCACAGGAGGGAGGGAAAAAGGGUGGAAAAGUCGAGCACAAAAAAAGGAGCCCAAGUGUAGUUCGAAAAAAAAAGAAGUAAUACAACAGAGGAUUGAGCAUCA
B6: chr5:134790399:134790400:-_ENSMUSG00000060261_ENSMUST00000173341|mus_hu|FALSE|FALSE (ssRNA)
RNA: GGGAGUUCUACAGUCCGACGAUCGGGAGGCGAGAGGGGGCGAGGGGCCCGUGCGUGUCGGUCGCGCUCCUGUCACCGCCGCAUGGCCGCCCCGCAGGCAGGGCCUCGCUCAGCGCCUUGAUCCGAUCACUGGGGGACAGAGGCCAACAGAGGAUUGAGCAUCA
B7: chr22:19452774:19452775:-_ENSG00000070010_ENST00000399523|hu_hu|hu_hu_hu_mus_False|28_58 (ssRNA)
RNA: GGGAGUUCUACAGUCCGACGAUCCUUCUCAUUGUAGUUGAUAGCAAUCACAUCUCCAGUCGUCAGACAGGCGAAGUUCCUAAGUGCAUUUUCUAAUACCGCUUUAGGGUUGGUGAUAUCCAGGAAGUCUGGGCUCUGAGGCUGCAACAGAGGAUUGAGCAUCA
B8: chr14:59855892:59855893:+_ENSMUSG00000035469_ENSMUST00000043227|mus_mus|motif|central (ssRNA)
RNA: GGGAGUUCUACAGUCCGACGAUCGCUUCCAUUAUUAUAUCAGAAGAAAACAUUAAUUUCAAUAAUAGUUUCUUGCUUUCGGUGAUUAUAACCAAAACCAAGUAGAAAAAUAAAAAGAUUGCAUUUAAAAAAAAUUUGCAAACCCAACAGAGGAUUGAGCAUCA
B9: chr2:42509997:42509998:+_ENSG00000143924_ENST00000318522|hu_hu|FALSE|FALSE (ssRNA)
RNA: GGGAGUUCUACAGUCCGACGAUCUCGCUGAGUUCUCUCCUCAUAAUUAAAUAGUACUACUACUGAUGCAAUGAAAUAAACUAUUUUCCCGGUCGGAAGAAGGUAAACAUUAGCUCUACAGUCCUUUCCUCGAUAACCAUAUGCCAACAGAGGAUUGAGCAUCA
B10: chr3:119456006:119456007:-_ENSMUSG00000028134_ENSMUST00000029780|mus_hu|FALSE|FALSE (ssRNA)
RNA: GGGAGUUCUACAGUCCGACGAUCAAUAUGAAGUACACGAGAAGGAGCACCAUCCAUUUUAUCUUCUCCUUUAAAUUUUUUACUAUCAUUACCAUUGGCUGUAACUACCAUGCUGCUCAUAUUAGAGUUCGGACUACUGAGAACCAACAGAGGAUUGAGCAUCA
B11: chr14:59855892:59855893:+_ENSMUSG00000035469_ENSMUST00000043227|mus_hu|motif|central (ssRNA)
RNA: GGGAGUUCUACAGUCCGACGAUCUUCCAUUAUUACAUUAGAUGAAAAAAUCAAUUCAAAUAAGAGUUGUCAUAUCCUGCGGUGAUUAACAAAAAAACAAGUAGAAAAAUAAGAGAGUGUAUUUAAAAAAAAUAAUCAAAUGCUCAACAGAGGAUUGAGCAUCA
B12: 55555555_55559808_3342_CDS_ENSG00000115355_ENST00000336838|human|control|control (ssRNA)
RNA: GGGAGUUCUACAGUCCGACGAUCCAAAAGUUUAUACCUGUCAUCAGUACUUUGUUCAUCAUGUAAGAGUCGCUCCUUAUUUAACCCUAUCUUCUCAAGCUCAUGAGUUAAUUUUUCGAGAUCAUUGUUCAUCUGUUGGGUCUUCAACAGAGGAUUGAGCAUCA
B13: chr8:72542918:72542919:-_ENSMUSG00000031858_ENSMUST00000050561|mus_mus|FALSE|FALSE (ssRNA)
RNA: GGGAGUUCUACAGUCCGACGAUCAGCUAUCAAGCCAAGAGGAGCUGAGCUGGUCCCAUAACUGUCCUCCAUGGGAAAGCUAAAUAGCUGCCAGGAAGGAACCCUCUCAUUCAGGUCCAAUGGGACUUCUGCCUGAUGCUUAGGCAACAGAGGAUUGAGCAUCA
B14: chr7:141441981:141441982:+_ENSG00000106028_ENST00000265304|hu_mus|hu_hu_hu_mus_False|8_88 (ssRNA)
RNA: GGGAGUUCUACAGUCCGACGAUCCUCAUGUCUUACAAACUGACGAAGUACCUGUAACACAGGUCUUCGAAACAUGGCUUCUGUUUUUCUUACAACCUAAUCUUUAGGCUUUUCCUAAAGGAAAGAAUAACCCGAGCAAAAUGACAACAGAGGAUUGAGCAUCA
B15: chr5:159492046:159492047:+_ENSG00000113312_ENST00000231238|hu_hu|FALSE|FALSE (ssRNA)
RNA: GGGAGUUCUACAGUCCGACGAUCAGUCAGCUUGUAAAGCUUUUGUUAUCUUUGUUAUCUGUUAUUAUUUGGAUUUUGAACGAAAUUGAUGGAGUACGAGCCGGUAGAGGAAUCCUGUUUGAUCUGGAAAUUUUCCGUGGAGAGCAACAGAGGAUUGAGCAUCA
B16: chr7:54825262:54825263:-_ENSG00000132432_ENST00000352861|hu_hu|hu_hu_hu_mus_False|58_58 (ssRNA)
RNA: GGGAGUUCUACAGUCCGACGAUCCUGCCGGCUGGGCUCCACAAACUGCAUUACCUGAUCCAUGUUUGUUGGAUGGCACACCUAAAACGUAGAGACACGUAGCUCAGGAGAGAACCGAGCCCAACGGAACCGGAAGCUGGCAACCAACAGAGGAUUGAGCAUCA
B17: chr2:148701057:148701058:-_ENSG00000115947_ENST00000542387|hu_hu|FALSE|FALSE (ssRNA)
RNA: GGGAGUUCUACAGUCCGACGAUCUGACCGCAGGUUUUUGCUGAUAUUGAAAUGCUUCUGUAGUACUUCUUGCACACUUCUAUCUUCUGAGAGAUACUGAACAUUUUCAUUCCACUUCUCAGCAAAAACCUUGUCUGGAAACUCCAACAGAGGAUUGAGCAUCA
B18: chr15:59961163:59961164:-_ENSG00000140299_ENST00000607373|hu_mus|FALSE|FALSE (ssRNA)
RNA: GGGAGUUCUACAGUCCGACGAUCGCCGACAUACUCCAUGGGAACAAGCUCUGCCAGCUCGGCCAAGUUAAAGACGUAUCUGAUCUUCUGACUGAACUUUGAACUGAUAAAUGGUCGUGUAACAGCCAGAAGUGUUCGGAUAAACAACAGAGGAUUGAGCAUCA
B19: 6624775_6624895_1421_CDS_ENSMUSG00000041272_ENSMUST00000039987|mouse|control|control (ssRNA)
RNA: GGGAGUUCUACAGUCCGACGAUCGCUCGGAUGCAUGGCGGUGAGCUGAGGAGUCAUUCCUGGUUGUUGGUGAUAGUGAGAACUUAGGUACAGAGCUGAGUGGGCCUGGCUGGGCCCAUGGAAUACUGACGGCUUUGAGUUGACCAACAGAGGAUUGAGCAUCA
B20: chrX:35795285:35795286:-_ENSMUSG00000016534_ENSMUST00000061755|mus_mus|FALSE|FALSE (ssRNA)
RNA: GGGAGUUCUACAGUCCGACGAUCGAAAUUCAUCUCCCAUUCUGCAUAAAGGCAAGUACCCUUUGAAUCUGUCAAAUUAACUAUCAAUGCAUUGGACUGAACGGCUCCUAGGAACAGAAAGAUCAGGAUGAGCUUUGCGCCUUUCAACAGAGGAUUGAGCAUCA
B21: 74470573_74471800_972_CDS_ENSMUSG00000021577_ENSMUST00000022062|mouse|control|control (ssRNA)
RNA: GGGAGUUCUACAGUCCGACGAUCGUUGAUGAGAAUCCCCCCCUCUCCACGACACCCUUCUGUGAUGAGGCAGCCAGCACCGUAUAUACCUGUGGGGUGGAACUGAACAAAUUCUAAGUCCUGGCAAGGCAAACCAGCCCUAGUCAACAGAGGAUUGAGCAUCA
B22: chr1:109605286:109605287:-_ENSG00000197780_ENST00000461096|hu_mus|hu_hu_hu_mus_True|18_98 (ssRNA)
RNA: GGGAGUUCUACAGUCCGACGAUCAAGUUUCAGAGUAUUCAGUGAUCACCUCUUUAAAUGCAAUUAUCCUUAUUAUAAGCUAAGCAGAAUAAUAAUUUAAUACCGUAAGUGAACUACCACAAAACCUUGAACCGCGAAAAUGGUCAACAGAGGAUUGAGCAUCA
B23: chr1:109605286:109605287:-_ENSG00000197780_ENST00000461096|hu_mus|hu_hu_hu_mus_True|18_38 (ssRNA)
RNA: GGGAGUUCUACAGUCCGACGAUCAAGUUUCAGAGUAACAUUCAGUAACCUCUUUAAAUGCAAUUAUCCUUAUUAUAAGCUAAGCAGAAUAAUAAUUUAAUACAUAGAGUGAACUACCACAAAACCUUGAACCGCGAAAAUGGUCAACAGAGGAUUGAGCAUCA
B24: chr1:150192741:150192742:-_ENSG00000143401_ENST00000314136|hu_hu|motif|central (ssRNA)
RNA: GGGAGUUCUACAGUCCGACGAUCUUAAUUAUGGGCUAAAAAUGACUAAUACAGUAAGCUUGAAUUUAAAAAAUUAAGUCGGAAUAAAUUGCUAGGGAAUUCCACAAUGGGAGUCAAUGAAAAUUUUUCUCUACAUACAAUAUGCAACAGAGGAUUGAGCAUCA
B25: chr1:150192741:150192742:-_ENSG00000143401_ENST00000314136|hu_hu|FALSE|FALSE (ssRNA)
RNA: B24 RNA with G80U, G81A
B26: chr3:160150142:160150143:+_ENSG00000113810_ENST00000344722|hu_hu|motif|central (ssRNA)
RNA: GGGAGUUCUACAGUCCGACGAUCAAAACCUGCCAUAAAUUCAUUAAGCCUUUGUUUCCGAAGAUCUUCAUAUGCCUGUCGGAAACUGUCUCUUUCAUAAGUAAUUUUGUCCAAUUCUGCUACCCGUUGCAAAUACAAUUCUUCCAACAGAGGAUUGAGCAUCA

target: T1, UNK ZnF1-3; assay: nsRBNS (natural sequence RNA bind-n-seq); RBNS binding buffer (assumed for nsRBNS): 25 mM Tris pH 7.5, 150 mM KCl, 3 mM MgCl2, 0.01% Triton X-100, 500 ug/ml BSA, 20 U/ml SUPERase-In, 4 C; UNK is unkempt and MSI1 is Musashi-1; names of the RNAs are library labels; protein concentration not given here; high values mean tight binding

Row | Binder | binding signal [enrichment R]
1 | B1 | 0.932
2 | B2 | 0.744
3 | B3 | 11.7
4 | B4 | 0.893
5 | B5 | 4.29
6 | B6 | 0.997
7 | B7 | 0.837
8 | B8 | 4
9 | B9 | 0.867
10 | B10 | 4.17
11 | B11 | 6.68
12 | B12 | 0.637
13 | B13 | 1.1
14 | B14 | 0.719
15 | B15 | 3.66
16 | B16 | 1.08
17 | B17 | 0.287
18 | B18 | 0.638
19 | B19 | 1.32
20 | B20 | 1.22
21 | B21 | 1.28
22 | B22 | 0.885
23 | B23 | 0.848
24 | B24 | 6.83
25 | B25 | 4.88
26 | B26 | 1.2
